# Results from PubChem BioAssay AID2283112 (EPA ToxCast).
# Records with an inconclusive call do not appear. Active and inactive are the calls of the source. The calls were made as follows: active = hit-call score of the fitted dose curve at least 0.9, where 1 is the maximum; inconclusive = response in the unintended direction; inactive = score below 0.9.
# Target: rat CYP1A1, Cyp1a1 (gene 24296) (UniProt P00185)
# Test: NVS_ADME_rCYP1A1: NovaScreen (NVS) CYP450-related Enzyme Activity (ADME) Assay for rat CYP1A1
# Procedure: NVS_ADME_rCYP1A1 is a biochemical, single-readout assay that uses extracted gene-proteins from baculovirus-insect cells in a cell-free assay. Measurements were taken 1 hour after chemical dosing in a 96-well plate.NVS_ADME_rCYP1A1 is one of one assay component(s) measured or calculated from the NVS_ADME_rCYP1A1 assay. It is designed to make measurements of enzyme activity, a form of enzyme reporter, as detected with fluorescence intensity signals by Fluorescence technology.Data from the assay component NVS_ADME_rCYP1A1 was analyzed into 1 assay endpoint. This assay endpoint, NVS_ADME_rCYP1A1, was analyzed in the positive analysis fitting direction relative to Acetonitrile as the negative control and baseline of activity. Using a type of enzyme reporter, loss-of-signal activity can be used to understand changes in the enzymatic activity as they relate to the gene Cyp1a1. Furthermore, this assay endpoint can be referred to as a primary readout, because this assay has produced multiple assay endpoints where this one serves a enzymatic activity function. To generalize the intended target to other relatable targets, this assay endpoint is annotated to the cyp intended target family, where the subfamily is xenobiotic metabolism.
# Binding assays used specific radioligands (tritiated, iodinated) with non-radioactive competitive displacement ligands in agonist or antagonist protocols (as indicated) and various reference compounds and inhibitors to titrate specific binding to receptors and transporters. Most enzyme assays (CYPs, kinases, phosphatases, proteases, HDACs) used recombinant protein and specific substrates (fluorescence mostly, some colorimetric and radioactive) and inhibitors, followed by a biochemical separation of substrate and product. All assays for the biochemical HTS were initially run in duplicate at a single concentration (10 uM for CYP450 assays and 25 uM for all others). Assay-chemical combinations meeting a pre-defined threshold (e.g., 30% inhibition and other criteria defined below) were then run in singleton concentration-response format with maximum concentration of 20 uM for CYPs and 50 uM for all others. Each assay was run with positive and negative controls, and concurrent controls on every plate. The follow-up (secondary) screen tested active chemical-pairs in concentration series, as well as a few additional assays not tested in the primary screen, some selected negative inactives, and several cases re-run in the concentration series for confirmatory purposes.
# Sequence of rat CYP1A1, Cyp1a1 (gene 24296) (P00185 whole entry, looked up): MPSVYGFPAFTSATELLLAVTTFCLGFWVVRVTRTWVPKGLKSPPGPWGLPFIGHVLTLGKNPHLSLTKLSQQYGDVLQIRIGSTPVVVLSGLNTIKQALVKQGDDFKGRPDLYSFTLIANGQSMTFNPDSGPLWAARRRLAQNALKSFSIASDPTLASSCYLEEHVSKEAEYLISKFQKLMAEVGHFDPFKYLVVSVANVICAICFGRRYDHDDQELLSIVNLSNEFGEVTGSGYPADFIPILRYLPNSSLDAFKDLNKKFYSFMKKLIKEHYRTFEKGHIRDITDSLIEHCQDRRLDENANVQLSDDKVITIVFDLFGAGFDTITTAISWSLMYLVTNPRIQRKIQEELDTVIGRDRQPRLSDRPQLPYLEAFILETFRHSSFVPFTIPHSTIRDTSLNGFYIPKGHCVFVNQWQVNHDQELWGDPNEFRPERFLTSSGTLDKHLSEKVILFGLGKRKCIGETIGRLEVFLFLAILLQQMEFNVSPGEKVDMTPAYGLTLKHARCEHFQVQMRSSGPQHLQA
SMILES,AC50,outcome
CCOP(=S)(OCC)Oc1ccc([N+](=O)[O-])cc1,7.95 µM (active),–
COP(=S)(OC)Oc1ccc([N+](=O)[O-])c(C)c1,–,inactive
COc1nc(C)nc(NC(=O)NS(=O)(=O)c2ccccc2Cl)n1,–,inactive
CCOP(=S)(OCC)SCn1c(=O)oc2cc(Cl)ccc21,–,inactive
CC[C@H](C)[C@H]1O[C@]2(C=C[C@@H]1C)C[C@@H]1C[C@@H](C/C=C(\C)[C@@H](O[C@H]3C[C@H](OC)[C@@H](O[C@H]4C[C@H](OC)[C@@H](NC)[C@H](C)O4)[C@H](C)O3)[C@@H](C)/C=C/C=C3\CO[C@@H]4[C@H](O)C(C)=C[C@@H](C(=O)O1)[C@]34O)O2,–,inactive
CC[C@H](C)[C@H]1O[C@]2(C=C[C@@H]1C)C[C@@H]1C[C@@H](C/C=C(\C)[C@@H](O[C@H]3C[C@H](OC)[C@@H](O[C@H]4C[C@H](OC)[C@@H](O)[C@H](C)O4)[C@H](C)O3)[C@@H](C)/C=C/C=C3\CO[C@@H]4[C@H](O)C(C)=C[C@@H](C(=O)O1)[C@]34O)O2 (tested in a mixture with another compound),–,inactive
CC(C)(C)C(=O)C(Oc1ccc(Cl)cc1)n1cncn1 (stereo not given),16.9 µM (active),–
COP(=S)(OC)Oc1ccc([N+](=O)[O-])cc1,–,inactive
COP(=S)(OC)SCn1nnc2ccccc2c1=O,–,inactive
CCCN(CCOc1c(Cl)cc(Cl)cc1Cl)C(=O)n1ccnc1,2.23 µM (active),–
